Reference: article PMC4081100, “A DNA-binding-site landscape and regulatory network analysis for NAC transcription factors in Arabidopsis thaliana”

Columns and labels:
Assay in all cases: universal protein binding microarray (PBM); transcription factors of Arabidopsis thaliana; high values mean tight binding
GST-ANAC092(1-176) = molecular target: T1, GST-ANAC092(1-176) (Arabidopsis thaliana, UniProt Q9FKA0 1-176); details: protein: recombinant; tags: GST; chain copies: 2; dsDNA, one strand shown
T1 sequence: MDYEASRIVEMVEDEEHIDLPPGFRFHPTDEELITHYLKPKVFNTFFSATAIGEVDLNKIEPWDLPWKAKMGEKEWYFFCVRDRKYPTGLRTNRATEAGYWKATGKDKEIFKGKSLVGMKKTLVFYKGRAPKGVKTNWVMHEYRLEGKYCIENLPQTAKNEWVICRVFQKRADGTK
How it was run: (§1)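 GST-tagged proteins (NAC-domain, full-length or DNA-binding-domain) were induced in cells, with zinc acetate supplied for zinc-finger proteins, then purified on glutathione–Sepharose 4B. Each was tested in duplicate at 200 to 500 nM final on custom all-10-mer Agilent 4 × 180K arrays rendered double-stranded by primer extension. The binding value is the normalised enrichment score (E-score) across gapped and ungapped 8-mers.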

GST-ANAC019 NAC domain = molecular target: T2, GST-ANAC019 NAC domain (Arabidopsis thaliana, UniProt Q9C932 14-162); details: protein: recombinant; tags: GST; chain copies: 2; dsDNA, one strand shown
T2 sequence: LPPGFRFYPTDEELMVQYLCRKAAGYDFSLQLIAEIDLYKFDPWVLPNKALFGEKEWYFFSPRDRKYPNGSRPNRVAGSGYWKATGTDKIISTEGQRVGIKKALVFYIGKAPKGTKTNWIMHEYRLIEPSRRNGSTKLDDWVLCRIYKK
How it was run: as §1

GST-ANAC055(1-171) = molecular target: T3, GST-ANAC055(1-171) (Arabidopsis thaliana, UniProt Q9LDY8 1-171); details: protein: recombinant; tags: GST; chain copies: 2; dsDNA, one strand shown
T3 sequence: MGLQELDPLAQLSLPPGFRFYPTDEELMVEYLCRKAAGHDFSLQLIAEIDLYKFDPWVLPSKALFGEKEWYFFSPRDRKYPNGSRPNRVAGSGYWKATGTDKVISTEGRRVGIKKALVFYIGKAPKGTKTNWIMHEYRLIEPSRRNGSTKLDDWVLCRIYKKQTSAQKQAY
How it was run: as §1

GST-ATAF1 NAC domain = molecular target: T4, GST-ATAF1 NAC domain (Arabidopsis thaliana, UniProt Q39013 7-158); details: protein: recombinant; tags: GST; chain copies: 2; dsDNA, one strand shown
T4 sequence: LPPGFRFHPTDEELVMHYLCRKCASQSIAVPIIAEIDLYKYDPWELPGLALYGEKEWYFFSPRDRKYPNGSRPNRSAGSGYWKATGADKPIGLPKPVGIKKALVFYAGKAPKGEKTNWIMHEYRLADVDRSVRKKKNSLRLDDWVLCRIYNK
How it was run: as §1

[1] = molecular target: T5, GST-ANAC092(1-285) full length (Arabidopsis thaliana, UniProt Q9FKA0 1-285); details: protein: recombinant; tags: GST; chain copies: 2; dsDNA, one strand shown
T5 sequence: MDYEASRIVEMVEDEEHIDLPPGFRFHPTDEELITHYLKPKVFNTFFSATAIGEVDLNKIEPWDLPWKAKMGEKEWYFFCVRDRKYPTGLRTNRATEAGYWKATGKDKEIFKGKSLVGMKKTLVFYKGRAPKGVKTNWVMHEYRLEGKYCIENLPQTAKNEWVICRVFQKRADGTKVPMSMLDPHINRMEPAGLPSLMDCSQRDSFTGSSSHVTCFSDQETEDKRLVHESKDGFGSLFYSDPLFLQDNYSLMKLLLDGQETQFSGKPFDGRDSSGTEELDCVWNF
How it was run: as §1

GST-NAP(1-166) = molecular target: T6, GST-NAP(1-166) (Arabidopsis thaliana, UniProt O49255 1-166); details: protein: recombinant; tags: GST; chain copies: 2; dsDNA, one strand shown
T6 sequence: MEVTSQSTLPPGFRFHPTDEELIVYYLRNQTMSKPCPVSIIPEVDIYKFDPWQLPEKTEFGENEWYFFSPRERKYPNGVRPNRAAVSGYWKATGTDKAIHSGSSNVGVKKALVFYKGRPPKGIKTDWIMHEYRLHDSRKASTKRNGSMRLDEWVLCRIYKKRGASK
How it was run: as §1

GST-NST2(1-184) = molecular target: T7, GST-NST2(1-184) (Arabidopsis thaliana, UniProt Q9M274 1-184); details: protein: recombinant; tags: GST; chain copies: 2; dsDNA, one strand shown
T7 sequence: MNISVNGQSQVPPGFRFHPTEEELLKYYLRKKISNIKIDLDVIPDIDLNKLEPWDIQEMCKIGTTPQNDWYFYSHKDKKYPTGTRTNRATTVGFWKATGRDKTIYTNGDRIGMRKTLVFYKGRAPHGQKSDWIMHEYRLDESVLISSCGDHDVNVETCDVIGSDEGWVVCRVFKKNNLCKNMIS
How it was run: as §1

GST-SND1(1-203) = molecular target: T8, GST-SND1(1-203) (Arabidopsis thaliana, UniProt Q9LPI7 1-203); details: protein: recombinant; tags: GST; chain copies: 2; dsDNA, one strand shown
T8 sequence: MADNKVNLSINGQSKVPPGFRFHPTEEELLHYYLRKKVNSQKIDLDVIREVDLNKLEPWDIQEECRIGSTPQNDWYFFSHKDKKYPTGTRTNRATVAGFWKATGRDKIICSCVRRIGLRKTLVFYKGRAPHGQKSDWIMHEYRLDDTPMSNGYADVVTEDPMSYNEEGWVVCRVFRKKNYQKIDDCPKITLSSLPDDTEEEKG
How it was run: as §1

GST-VND3 NAC domain = molecular target: T9, GST-VND3 NAC domain (Arabidopsis thaliana, UniProt Q9FH59 12-162); details: protein: recombinant; tags: GST; chain copies: 2; dsDNA, one strand shown
T9 sequence: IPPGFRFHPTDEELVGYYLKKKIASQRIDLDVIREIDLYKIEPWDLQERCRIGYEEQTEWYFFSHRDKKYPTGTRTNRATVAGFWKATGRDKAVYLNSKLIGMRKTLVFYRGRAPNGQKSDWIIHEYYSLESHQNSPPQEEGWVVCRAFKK
How it was run: as §1

GST-VND7 NAC domain = molecular target: T10, GST-VND7 NAC domain (Arabidopsis thaliana, UniProt Q9C8W9 9-158); details: protein: recombinant; tags: GST; chain copies: 2; dsDNA, one strand shown
T10 sequence: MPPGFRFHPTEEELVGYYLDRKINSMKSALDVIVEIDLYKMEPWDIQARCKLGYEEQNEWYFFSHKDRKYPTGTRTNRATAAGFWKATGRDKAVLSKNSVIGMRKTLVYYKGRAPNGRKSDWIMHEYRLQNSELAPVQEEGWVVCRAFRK
How it was run: as §1

GST-WRKY1(266-371) = GST-WRKY1(266-371) (Arabidopsis thaliana, UniProt Q9SI37 266-371); details: protein: recombinant; tags: GST; dsDNA, one strand shown
How it was run: as §1

GST-NTL6(1-168) = GST-NTL6(1-168) (Arabidopsis thaliana, UniProt Q9SCK6 1-168); details: protein: recombinant; tags: GST; chain copies: 2; dsDNA, one strand shown
How it was run: as §1

GST-NTL8 NAC domain = molecular target: T11, GST-NTL8 NAC domain (Arabidopsis thaliana, UniProt Q9XIN7 14-156); details: protein: recombinant; tags: GST; chain copies: 2; dsDNA, one strand shown
T11 sequence: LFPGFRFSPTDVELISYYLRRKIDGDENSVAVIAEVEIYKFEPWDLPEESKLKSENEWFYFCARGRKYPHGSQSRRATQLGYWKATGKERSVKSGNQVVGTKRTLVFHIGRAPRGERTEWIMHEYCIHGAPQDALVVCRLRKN
How it was run: as §1

GST-NTL6(1-168), sequence (Q9SCK6 1-168): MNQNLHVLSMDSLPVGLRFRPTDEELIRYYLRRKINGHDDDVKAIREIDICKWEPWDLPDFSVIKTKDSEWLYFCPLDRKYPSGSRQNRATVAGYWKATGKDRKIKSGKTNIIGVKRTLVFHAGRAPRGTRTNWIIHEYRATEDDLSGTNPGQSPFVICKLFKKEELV
GST-WRKY1(266-371), sequence (Q9SI37 266-371): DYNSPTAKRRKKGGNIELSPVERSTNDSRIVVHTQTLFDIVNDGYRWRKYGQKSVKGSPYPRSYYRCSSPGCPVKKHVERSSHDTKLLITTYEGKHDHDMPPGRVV

Sequence	binding signal (GST-ANAC092(1-176)) [E-score]	binding signal (GST-ANAC019 NAC domain) [E-score]	binding signal (GST-ANAC055(1-171)) [E-score]	binding signal (GST-ATAF1 NAC domain) [E-score]	binding signal [1] [E-score]	binding signal (GST-NAP(1-166)) [E-score]	binding signal (GST-NST2(1-184)) [E-score]	binding signal (GST-SND1(1-203)) [E-score]	binding signal (GST-VND3 NAC domain) [E-score]	binding signal (GST-VND7 NAC domain) [E-score]	binding signal (GST-WRKY1(266-371)) [E-score]	binding signal (GST-NTL6(1-168)) [E-score]	binding signal (GST-NTL8 NAC domain) [E-score]
GTCACGCA	0.319	0.307	0.236	0.193	0.4	0.197	0.119	0.257	0.167	0.252	0.228	–	–
AGATTGAC	0.135	–	0.0571	0.0846	0.15	–	0.0869	0.179	0.0944	0.0768	0.457	0.0646	–
GCGTGCAC	0.372	0.255	0.158	0.154	0.415	0.145	0.169	0.198	0.16	0.216	0.0555	–	–
CGTATACG	0.195	0.354	0.363	0.407	0.283	0.397	0.0918	0.0859	0.321	0.395	0.0731	–	–
AAGGAAAG	0.261	0.104	0.181	0.0767	0.186	–	0.239	0.262	0.0708	0.117	0.0652	0.398	0.467
ATTACGTC	0.366	0.329	0.353	0.356	0.405	0.376	0.333	0.432	0.37	0.357	0.0595	–	–
CTACGTCA	0.0986	0.133	0.129	0.166	0.318	0.148	0.31	0.452	0.144	0.176	0.137	–	–
GCGTGTCA	0.331	0.231	0.195	0.193	0.408	0.186	0.0663	0.0867	0.0583	0.189	0.0865	–	–
TACGTCAA	0.363	0.216	0.194	0.291	0.417	0.241	0.341	0.44	0.23	0.205	0.402	–	–
GACGTAAA	0.355	0.298	0.256	0.365	0.399	0.311	0.333	0.431	0.329	0.204	0.0785	–	–
GAGACGTA	0.194	0.432	0.395	0.411	0.331	0.396	0.236	0.322	0.418	0.413	0.0734	–	–
AAAGTCAT	–	–	–	0.14	0.119	0.0502	0.0576	0.162	0.0602	0.121	0.428	–	–
ACGCAAGG	0.399	0.084	0.106	0.106	0.448	0.2	0.226	0.39	0.122	0.128	0.201	–	0.152
TAAGGTCA	–	–	–	0.094	–	0.14	–	0.132	0.223	0.143	0.441	0.242	0.0905
GACGTCAA	0.16	–	0.0759	0.0728	0.19	0.122	0.0988	0.139	0.126	0.0526	0.436	–	–
